The supplement of paper PMC12494721
Where a name gives a salt, the structure may show the parent alone.

What was measured:
Settings in all cases: incubation time: 27 h, anaerobic, 37 °C;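 for the amine columns active = adjusted P below 0.05 in both replicates with a change the same way and a mean fold change under 0.8 or over 1.25; inactive = the rest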
[1] = tested on: Clostridium sporogenes DSM 1664; assay: growth (OD595) fold change vs plate DMSO controls (fold change (ratio)); higher = more growth
Outline: (§1)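 Shaken 96-well cultures in mGAM, grown anaerobically for 27 h at 37 °C, were read at 595 nm. OD came from blank-subtracted readings, corrected for background with 20 µM compound solutions in water and scaled by a calibration factor of 5. Growth is the fold change versus the plate's median DMSO control. Values average 2 biological replicates, and any fold change above 1.5 is NA.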

Escherichia coli IAI1 [2] = assay: as above
Outline: as §1

[3] = tested on: Klebsiella aerogenes DSM 30053; assay: as above
Outline: as §1

[4] = tested on: Ruminococcus gnavus DSM 108212; assay: as above
Outline: as §1

[5] = tested on: Klebsiella aerogenes DSM 30053; assay: fold change of Histamine concentration vs plate DMSO controls (fold change (ratio)); higher = more amine produced, active = hit call of the paper (significant change in both replicates, either direction)
Outline: (§2)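 Amines were quantified by LC–triple-quadrupole MS in dynamic MRM mode against external calibration curves, with drift correction within each batch. The samples were whole anaerobic mGAM cultures of four gut bacterial strains, grown for 27 h at 37 °C in 80 µL wells and extracted with cold acetonitrile/methanol with 0.1% formic acid, then centrifuged. Values are reported as fold change over DMSO controls on the same plate. The mean of 2 biological replicates is given.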

[6] = tested on: Clostridium sporogenes DSM 1664; assay: fold change of Tryptamine concentration vs plate DMSO controls (fold change (ratio)); higher = more amine produced, active = hit call of the paper (significant change in both replicates, either direction)
Outline: as §2

[7] = tested on: Ruminococcus gnavus DSM 108212; assay: as above
Outline: as §2

Escherichia coli IAI1 [8] = assay: fold change of Putrescine concentration vs plate DMSO controls (fold change (ratio)); higher = more amine produced, active = hit call of the paper (significant change in both replicates, either direction)
Outline: as §2

[9] = tested on: Klebsiella aerogenes DSM 30053; assay: as above
Outline: as §2

Escherichia coli IAI1 [10] = assay: fold change of Cadaverine concentration vs plate DMSO controls (fold change (ratio)); higher = more amine produced, active = hit call of the paper (significant change in both replicates, either direction)
Outline: as §2

[11] = tested on: Klebsiella aerogenes DSM 30053; assay: as above
Outline: as §2

[12] = tested on: Ruminococcus gnavus DSM 108212; assay: fold change of 2-Phenylethylamine concentration vs plate DMSO controls (fold change (ratio)); higher = more amine produced, active = hit call of the paper (significant change in both replicates, either direction)
Outline: as §2

Row | Compound | growth [1] | growth (Escherichia coli IAI1 [2]) | growth [3] | growth [4] | fold change of Histamine concentration [5] | fold change of Tryptamine concentration [6] | fold change of Tryptamine concentration [7] | fold change of Putrescine concentration (Escherichia coli IAI1 [8]) | fold change of Putrescine concentration [9] | fold change of Cadaverine concentration (Escherichia coli IAI1 [10]) | fold change of Cadaverine concentration [11] | fold change of 2-Phenylethylamine concentration [12]
1 | Nc1ccc(O)c(C(=O)O)c1 [Mesalamine] (20 µM) | 0.832 | 0.983 | 0.985 | 0.924 | 1.06 (inactive) | 1.02 (inactive) | 1.01 (inactive) | 0.957 (inactive) | 1.01 (inactive) | 0.97 (inactive) | 0.98 (inactive) | 1.04 (inactive)
2 | CC(=O)N(CC(O)CN(C(C)=O)c1c(I)c(C(=O)NCC(O)CO)c(I)c(C(=O)NCC(O)CO)c1I)c1c(I)c(C(=O)NCC(O)CO)c(I)c(C(=O)NCC(O)CO)c1I (centres undefined) [Iodixanol] (20 µM) | 0.85 | 0.989 | 1.03 | 1.01 | 0.962 (inactive) | 1.02 (inactive) | 0.886 (inactive) | 1.04 (inactive) | 1 (inactive) | 0.988 (inactive) | 0.991 (inactive) | 0.815 (inactive)
3 | O=S(=O)([O-])NC1CCCCC1.[Na+] [Sodium cyclamate] (50 µM) | 1.01 | 1.02 | 0.974 | 1.03 | 1.04 (inactive) | 1.01 (inactive) | 1.01 (inactive) | 1.03 (inactive) | 1.02 (inactive) | 1.05 (inactive) | 1 (inactive) | 1.02 (inactive)
4 | CO[C@@]1(NC(=O)C2SC(=C(C(N)=O)C(=O)O)S2)C(=O)N2C(C(=O)O)=C(CSc3nnnn3C)CS[C@@H]21 (some centres undefined) [Cefotetan] (20 µM) | 0 | 0.0332 | 0.987 | 1.17 | 0.528 (active) | 0.0152 (active) | 1.08 (inactive) | 0.606 (inactive) | 0.978 (inactive) | 2.18 (active) | 1.1 (inactive) | 1.1 (inactive)
5 | CC(NCCc1ccc(O)cc1)C(O)c1ccc(O)cc1 (centres undefined) [Ritodrine hydrochloride] (20 µM) | 0.998 | 0.987 | 0.985 | 0.697 | 0.979 (inactive) | 1 (inactive) | 1.02 (inactive) | 0.985 (inactive) | 1.01 (inactive) | 1.01 (inactive) | 1.01 (inactive) | 1.05 (inactive)
6 | NC(CO)C(=O)NNCc1ccc(O)c(O)c1O (centres undefined) [Benserazide hydrochloride] (20 µM) | 0.879 | 1.06 | 0.985 | 0.988 | 1.08 (inactive) | 0.965 (inactive) | 1.03 (inactive) | 1.19 (inactive) | 1.03 (inactive) | 0.994 (inactive) | 0.991 (inactive) | 1.03 (inactive)
7 | C[N+]1(C)CCC(OC(=O)C(O)(c2ccccc2)C2CCCC2)C1 (centres undefined) [Glycopyrrolate bromide] (20 µM) | 0.836 | 1.03 | 1.01 | 0.959 | 1 (inactive) | 1.01 (inactive) | 0.994 (inactive) | 1.08 (inactive) | 1 (inactive) | 1.01 (inactive) | 1.01 (inactive) | 1.02 (inactive)
8 | CCCCOc1cc(C(=O)NCCN(CC)CC)c2ccccc2n1 [Dibucaine] (20 µM) | 1.14 | 1.01 | 1.06 | 1.02 | 0.93 (inactive) | 1.02 (inactive) | 1 (inactive) | 0.927 (inactive) | 0.955 (inactive) | 0.961 (inactive) | 1.03 (inactive) | 1.03 (inactive)
9 | CC(=O)CC(c1ccccc1)c1c(O)c2ccccc2oc1=O (centres undefined) (20 µM) | 1.05 | 0.981 | 1 | 1.15 | 1.01 (inactive) | 0.979 (inactive) | 0.984 (inactive) | 1.01 (inactive) | 1 (inactive) | 0.995 (inactive) | 0.99 (inactive) | 0.99 (inactive)
10 | CC(C)c1ccc2oc3nc(N)c(C(=O)O)cc3c(=O)c2c1 [Amlexanox] (20 µM) | 0.911 | 1.2 | 1.05 | 0.857 | 0.877 (inactive) | 1.07 (inactive) | 1.03 (inactive) | 1.1 (inactive) | 0.984 (inactive) | 0.957 (inactive) | 1.03 (inactive) | 1.02 (inactive)
11 | Clc1ccc(CCC(Cn2ccnc2)Sc2c(Cl)cccc2Cl)cc1 (centres undefined) [Butoconazole nitrate] (20 µM) | 1.12 | 1.02 | 0.995 | 0.621 | 1.01 (inactive) | 1.07 (inactive) | 0.514 (active) | 0.997 (inactive) | 0.992 (inactive) | 0.995 (inactive) | 0.989 (inactive) | 0.623 (active)
12 | O=C1c2cccc(O)c2C(=O)c2c(O)cccc21 [Danthron] (20 µM) | 0.931 | 1.21 | 1.01 | 0.841 | 0.93 (inactive) | 1.02 (inactive) | 1 (inactive) | 1.24 (inactive) | 0.975 (inactive) | 1 (inactive) | 1.01 (inactive) | 0.965 (inactive)
